Measured potencies and affinities stand elsewhere.
test system: Klebsiella pneumoniae; settings: Concentration 20 uM; ASSAY_TEST Inhibition of Bacterial Growth; detection method Absorption (OD600); MEDIA CAMHB; plate type 384well; NBS; CORNING #3640; time 18 hr

Row | SMILES | Inhibition [%]
1 | O=C(O)C(Cl)Cl [DICHLOROACETIC ACID] | 10.68
2 | Cc1ccc(-c2nc3ccc(C)cn3c2CC(=O)N(C)C)cc1.Cc1ccc(-c2nc3ccc(C)cn3c2CC(=O)N(C)C)cc1.O=C(O)C(O)C(O)C(=O)O [ZOLPIDEM TARTRATE] | 6.38
3 | CN1CCC[C@H]1c1cccnc1 [NICOTINE] | -4.81
4 | CC[C@]1(O)CC[C@H]2[C@@H]3CCC4=CCCC[C@@H]4[C@H]3CC[C@@]21C [ETHYLESTRENOL] | 4.45
5 | CCCCCNC(=N)N/N=C/c1c[nH]c2ccc(OC)cc12.O=C(O)/C=C\C(=O)O [TEGASEROD MALEATE] | 6.68
6 | COC(=O)N1CCN(C(=O)Cc2ccc(Cl)c(Cl)c2)C(CN2CCCC2)C1.O=C(O)/C=C/C(=O)O (configuration not stated) | 6.19
7 | NC1=NC(=O)C(c2ccccc2)O1 (configuration not stated) [PEMOLINE] | 13.09
8 | COc1cc(CNC(=O)CCCC/C=C\C(C)C)ccc1O [ZUCAPSAICIN] | 12.92
9 | CCN(CC)CCOC(=O)C(O)(c1ccccc1)c1ccccc1.Cl | 9.09
10 | CN(C)CCc1c[nH]c2ccc(Cn3cncn3)cc12.O=C(O)c1ccccc1 [RIZATRIPTAN BENZOATE] | 7.74
11 | CN1CC[C@@]23CCCC[C@@H]2[C@@H]1Cc1ccc(O)cc13.O=C(O)C(O)C(O)C(=O)O | 17.43
12 | COc1ccc2[nH]cc(C3=CCNCC3)c2c1.COc1ccc2[nH]cc(C3=CCNCC3)c2c1.O=C(O)CCC(=O)O | 15.57
13 | CN1CCN(C2=Nc3cc(Cl)ccc3Nc3ccccc32)CC1 [CLOZAPINE] | 8.37
14 | C#CCN(C)[C@H](C)Cc1ccccc1.Cl [SELEGILINE HYDROCHLORIDE] | 8.65
15 | CN1[C@@H]2CC[C@H]1C[C@@H](OC(=O)c1c[nH]c3ccccc13)C2.Cl | 15.9
16 | Cc1ccnc2c1NC(=O)c1cccnc1N2C1CC1 [NEVIRAPINE] | 10.08
17 | NC(=O)OCCCc1ccccc1 [PHENPROBAMATE] | 12.49

Row | SMILES | Inhibition [%]
18 | Cl.O.Oc1ccc2c3c1O[C@H]1c4[nH]c5ccccc5c4C[C@@]4(O)C(C2)N(CC2CC2)CC[C@]314 | -0.12
19 | CS(=O)(=O)Nc1ccc(Cc2noc(-c3ccc4[nH]cc(CCN)c4c3)n2)cc1.O.O | 11.61
20 | CN1[C@@H]2CC[C@H]1CC(OC(=O)C(CO)c1ccccc1)C2 (some centres not stated) | 9.61
21 | Cc1ncc2n1-c1ccc(Cl)cc1C(c1ccccc1F)=NC2.Cl [MIDAZOLAM HYDROCHLORIDE] | 2.84
22 | C[C@]12CC[C@H]3[C@@H](CCC4=CC(=O)CC[C@@]43C)[C@@H]1CC[C@@H]2O [TESTOSTERONE] | 3.5
23 | COc1cc([C@@H]2c3cc4c(cc3[C@H](O)[C@H]3COC(=O)[C@H]23)OCO4)cc(OC)c1OC [PODOFILOX] | 15.68
24 | Cl.NCC(O)c1ccc(O)c(O)c1 (configuration not stated) | 15.27
25 | Cl.FC(F)(F)c1cccc(N2CCNCC2)c1 [N- (3-TRIFLUOROMETHYLPHENYL)PIPERAZINE HYDROCHLORIDE (TFMPP)] | 6.51
26 | CCCN1C[C@H](CSC)C[C@@H]2c3cccc4[nH]cc(c34)C[C@H]21.CS(=O)(=O)O [PERGOLIDE MESYLATE] | 13.95
27 | Cl.Cl.OCCN1CCN(CCCN2c3ccccc3Sc3ccc(C(F)(F)F)cc32)CC1 [FLUPHENAZINE HYDROCHLORIDE] | 7.98
28 | COCCCOc1ccnc(C[S+]([O-])c2nc3ccccc3[nH]2)c1C (configuration not stated) [RABEPRAZOLE] | 14.6
29 | Cl.O.Oc1cc2c(cc1O)[C@H]1c3ccccc3CN[C@@H]1CC2 | 11.23
30 | C[C@]12CCC(=O)C=C1CC[C@@H]1[C@@H]2CC[C@@]2(C)[C@H]1CC[C@]2(C)O [METHYLTESTOSTERONE] | 12.33
31 | Oc1ncnc2[nH]ncc12 [ALLOPURINOL] | 15.5
32 | C[N+]1(C)CCCC(OC(=O)C(O)(c2ccccc2)c2ccccc2)C1.[Br-] (configuration not stated) [MEPENZOLATE BROMIDE] | 9.6
33 | CC(NC(C)(C)C)C(=O)c1cccc(Cl)c1.Cl (configuration not stated) [BUPROPION HYDROCHLORIDE] | 2.52
34 | c1ccc2c3c([nH]c2c1)CNCC3 [TRYPTOLINE] | 13.54

test system: Candida albicans; settings: 20 µM

Row | SMILES | Inhibition [%]
35 | O=C(O)C(Cl)Cl [DICHLOROACETIC ACID] | 2.59
36 | Cc1ccc(-c2nc3ccc(C)cn3c2CC(=O)N(C)C)cc1.Cc1ccc(-c2nc3ccc(C)cn3c2CC(=O)N(C)C)cc1.O=C(O)C(O)C(O)C(=O)O [ZOLPIDEM TARTRATE] | 4.32
37 | CN1CCC[C@H]1c1cccnc1 [NICOTINE] | 1.61
38 | CC[C@]1(O)CC[C@H]2[C@@H]3CCC4=CCCC[C@@H]4[C@H]3CC[C@@]21C [ETHYLESTRENOL] | 4.07
39 | CCCCCNC(=N)N/N=C/c1c[nH]c2ccc(OC)cc12.O=C(O)/C=C\C(=O)O [TEGASEROD MALEATE] | 0.86
40 | COC(=O)N1CCN(C(=O)Cc2ccc(Cl)c(Cl)c2)C(CN2CCCC2)C1.O=C(O)/C=C/C(=O)O (configuration not stated) | 2.42
41 | NC1=NC(=O)C(c2ccccc2)O1 (configuration not stated) [PEMOLINE] | 1.75
42 | COc1cc(CNC(=O)CCCC/C=C\C(C)C)ccc1O [ZUCAPSAICIN] | 4.72
43 | CCN(CC)CCOC(=O)C(O)(c1ccccc1)c1ccccc1.Cl | 3.32
44 | CN(C)CCc1c[nH]c2ccc(Cn3cncn3)cc12.O=C(O)c1ccccc1 [RIZATRIPTAN BENZOATE] | 5.06
45 | CN1CC[C@@]23CCCC[C@@H]2[C@@H]1Cc1ccc(O)cc13.O=C(O)C(O)C(O)C(=O)O | 2.27
46 | COc1ccc2[nH]cc(C3=CCNCC3)c2c1.COc1ccc2[nH]cc(C3=CCNCC3)c2c1.O=C(O)CCC(=O)O | 3.46
47 | CN1CCN(C2=Nc3cc(Cl)ccc3Nc3ccccc32)CC1 [CLOZAPINE] | 0.59
48 | C#CCN(C)[C@H](C)Cc1ccccc1.Cl [SELEGILINE HYDROCHLORIDE] | 4.68
49 | CN1[C@@H]2CC[C@H]1C[C@@H](OC(=O)c1c[nH]c3ccccc13)C2.Cl | 3.12
50 | Cc1ccnc2c1NC(=O)c1cccnc1N2C1CC1 [NEVIRAPINE] | 2.39
51 | NC(=O)OCCCc1ccccc1 [PHENPROBAMATE] | 3.16

Row | SMILES | Inhibition [%]
52 | Cl.O.Oc1ccc2c3c1O[C@H]1c4[nH]c5ccccc5c4C[C@@]4(O)C(C2)N(CC2CC2)CC[C@]314 | 6.31
53 | CS(=O)(=O)Nc1ccc(Cc2noc(-c3ccc4[nH]cc(CCN)c4c3)n2)cc1.O.O | 2.75
54 | CN1[C@@H]2CC[C@H]1CC(OC(=O)C(CO)c1ccccc1)C2 (some centres not stated) | 0.86
55 | Cc1ncc2n1-c1ccc(Cl)cc1C(c1ccccc1F)=NC2.Cl [MIDAZOLAM HYDROCHLORIDE] | 3.62
56 | COc1cc([C@@H]2c3cc4c(cc3[C@H](O)[C@H]3COC(=O)[C@H]23)OCO4)cc(OC)c1OC [PODOFILOX] | 0.66
57 | Cl.NCC(O)c1ccc(O)c(O)c1 (configuration not stated) | 4.08
58 | Cl.FC(F)(F)c1cccc(N2CCNCC2)c1 [N- (3-TRIFLUOROMETHYLPHENYL)PIPERAZINE HYDROCHLORIDE (TFMPP)] | 4.36
59 | CCCN1C[C@H](CSC)C[C@@H]2c3cccc4[nH]cc(c34)C[C@H]21.CS(=O)(=O)O [PERGOLIDE MESYLATE] | 2.85
60 | Cl.Cl.OCCN1CCN(CCCN2c3ccccc3Sc3ccc(C(F)(F)F)cc32)CC1 [FLUPHENAZINE HYDROCHLORIDE] | 1.45
61 | COCCCOc1ccnc(C[S+]([O-])c2nc3ccccc3[nH]2)c1C (configuration not stated) [RABEPRAZOLE] | 5.74
62 | Cl.O.Oc1cc2c(cc1O)[C@H]1c3ccccc3CN[C@@H]1CC2 | 1.34
63 | C[C@]12CCC(=O)C=C1CC[C@@H]1[C@@H]2CC[C@@]2(C)[C@H]1CC[C@]2(C)O [METHYLTESTOSTERONE] | 4.22
64 | Oc1ncnc2[nH]ncc12 [ALLOPURINOL] | 2.36
65 | C[N+]1(C)CCCC(OC(=O)C(O)(c2ccccc2)c2ccccc2)C1.[Br-] (configuration not stated) [MEPENZOLATE BROMIDE] | 4.42
66 | CC(NC(C)(C)C)C(=O)c1cccc(Cl)c1.Cl (configuration not stated) [BUPROPION HYDROCHLORIDE] | 4.99
67 | c1ccc2c3c([nH]c2c1)CNCC3 [TRYPTOLINE] | 3.92

From ChEMBL document CHEMBL4513141, “CO-ADD screening of NIH (USA) - Clinical Collection” (2021)
